Laboratory results as given in the supplement of paper PMC10681739.

Molecular target: RUNX1 (UniProt Q01196)
Assay: RUNX1 binding intensity (PBM fluorescence), RUNX1 alone (arbitrary fluorescence units); higher = stronger binding
Conditions: RUNX1 concentration 2 nM; ETS1 concentration 0 nM
Description: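 Cooperative gcPBM on 36-bp genomic probes with neighbouring ETS1 and RUNX1 sites. Recombinant human RUNX1 (2 nM) was incubated alone or with ETS1 (25 nM) and detected with anti-RUNX1 antibody plus Alexa488 secondary. Values are medians over 4 replicate spots; the RUNX1+ETS1 data were normalised to the RUNX1-only data. The probes sit in constant array flanks that are not printed.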
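Throughout, for RUNX1 binding intensity (PBM fluorescence), RUNX1 alone: Full-length recombinant human RUNX1 bound to double-stranded 36-bp genomic probes on a high-density microarray, scored as Alexa488 fluorescence per spot via anti-RUNX1 antibody, median of four replicate spots.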

Chain of RUNX1 (Q01196 whole entry): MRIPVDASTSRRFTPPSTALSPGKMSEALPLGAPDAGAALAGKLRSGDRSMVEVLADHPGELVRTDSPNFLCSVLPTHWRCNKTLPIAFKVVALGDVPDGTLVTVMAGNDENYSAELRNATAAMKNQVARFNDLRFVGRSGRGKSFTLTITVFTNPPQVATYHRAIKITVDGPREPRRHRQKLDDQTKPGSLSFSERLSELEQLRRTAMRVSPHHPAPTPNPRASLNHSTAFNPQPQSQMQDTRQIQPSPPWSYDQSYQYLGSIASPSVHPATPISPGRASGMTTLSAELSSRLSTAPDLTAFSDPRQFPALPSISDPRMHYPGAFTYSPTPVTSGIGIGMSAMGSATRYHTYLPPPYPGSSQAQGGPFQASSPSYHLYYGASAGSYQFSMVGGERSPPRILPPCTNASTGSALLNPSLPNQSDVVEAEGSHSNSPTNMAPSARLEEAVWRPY

Sequence	RUNX1 binding intensity
CTGCCGCGACAGACAGGATGTGGCTTCTGCTCTGTC	610
TATATGCACAGGAAGTCCCTTACAACCCACTCTGTT	869
TGACATTTCCGGCCCCACCTCGGCCCGCAGCGCCGC	955
GCACCGTACCCGGAACTGCTCCCTCCCGCAGGCGCA	930
GTTTGAAGGGAAGTGGGTGTTGACCTGCGGGCAACT	806
GTGGTCTCTCCCGGAAAAACCACTTCCACCGAGAAC	861
GGCTGTGCTTCAGGATGTGGTAATGCTTGGGAGGCG	780
GTGGTCTCTGCCACTTCCTGTGGTGTAAACAGTCTC	843
GTGGCGAAAGTGCGGATGCGAAACCGCTGGCTCGGC	782
CTCCTCCCCCACTTCCTATTTTTACCGCAGTTGCAC	4960
GCCACTTCCGGTCACTCCCCGCTGCGGCCTCGCGCT	1190
CAACGGCGTAGCCGGAAGTCAGTGGTTTTCGCCCCA	721
GAAGCTACTCTGGTTTCCTGTGGTTTTCTGAGCACT	1260
TCGCTTCCGGTGTCGGTTACAGACTGTGGTTGCCAT	906
TGGCGGGAGAACTTCCCCCTGTGCGGTCGCGACGTG	738
TGCTTCTGAGGAAGTGATCTGTGGTCAAAGAAAGAA	891
GAGAAAAGAGACTGAGGATGTGGTTTGGGGTGTGGG	844
CTACGACTTCCGTGATGCCTTGCGGTTGCTGTAGCC	2700
TAAGAGATTTCCTGTAAAGGTAACCACCAGCAAAGA	721
CCTCTTGCTGCCTCTTCCTGTGGTCTTTTCTCTGTC	1840

Sequence	RUNX1 binding intensity
CTCACAGAAGAGGCAGGAAGTGGTTTGAGTTATCAT	820
TTGGTTGTTGCCAGAGGATGTGGGTTGGCGGGGGAG	897
TGAGTCACATCCTGCAGGGCTGCGGTATCCTGGCTT	928
CCCCGCGGAACTCTGGCACAGTCAGCTGACCGCAGA	1600
CACTTCCTCTGTGACTGCAGGTTTCCAACCACAAGC	988
ACACAGAGAGTGAGAGGAAGTGGTTTAGAGATGAGA	769
CATGGTTGTTATTTCCTCACCACAATATGTGACATT	1200
AGGCTTCCGGCCACGCCCCCTTCCCGCGGTTGCTAG	748
CTTCTACTTCCTGCCCCGCCCCCAGCTGTGGTCACA	1490
ACCAGAAGCACTGCAGGATGTGGTATCAAGACGCCT	774
GACCAATGTAAACAAGGATGTGGGTTCTCCGGCCAC	785
CACTTCCGGGTCGTCAGCTCAGTTCTGCGGTTTCTG	4240
ATACAGACACAGGAAGTTGTGGGGAGTGCAAAAGCC	798
AGCGGCCGAAGGAAGTGACGTTTGCGGCAGTAAGGC	1130
TCCCTTACCTTCCTGCTGCCACCAAACCACCAAACC	2510
GCAGCTCTGGCAGGATGCGGTTAAATATGTATCCAC	1920
CGCCGGCTCCCGGATGTTGTGGGGATCAGCGCCCGC	771
AACTTAGCTTCCGGGAAGAAGGCGAGCGGTGGGAGG	735
GCAGGGGCCCATTTCCTGCCACAAGCCCACACAGGA	749
CCGCCCTAGAGCAGGAAATAGCGGTCAGCGCCAGCT	857

Molecular target: T1, ETS1 (UniProt P14921)
T1 sequence: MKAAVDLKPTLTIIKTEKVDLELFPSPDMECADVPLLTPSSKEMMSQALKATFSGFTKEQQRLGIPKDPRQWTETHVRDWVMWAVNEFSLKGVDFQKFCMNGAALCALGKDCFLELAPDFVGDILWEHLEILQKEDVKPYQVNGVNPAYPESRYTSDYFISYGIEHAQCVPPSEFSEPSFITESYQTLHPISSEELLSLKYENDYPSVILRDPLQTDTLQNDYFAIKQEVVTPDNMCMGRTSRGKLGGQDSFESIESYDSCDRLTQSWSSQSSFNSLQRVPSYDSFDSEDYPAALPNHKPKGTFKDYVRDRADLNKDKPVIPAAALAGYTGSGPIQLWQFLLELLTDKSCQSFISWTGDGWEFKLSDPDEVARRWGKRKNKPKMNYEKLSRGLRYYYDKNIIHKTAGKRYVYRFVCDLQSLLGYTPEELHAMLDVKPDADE
Assay: ETS1 binding intensity (PBM fluorescence) in presence of RUNX1, normalised to ETS1-only experiment (arbitrary fluorescence units); higher = stronger binding
Conditions: ETS1 concentration 1 nM; RUNX1 concentration 25 nM

Sequence	ETS1 binding intensity
CTGCCGCGACAGACAGGATGTGGCTTCTGCTCTGTC	16900
TATATGCACAGGAAGTCCCTTACAACCCACTCTGTT	3840
TGACATTTCCGGCCCCACCTCGGCCCGCAGCGCCGC	1170
GCACCGTACCCGGAACTGCTCCCTCCCGCAGGCGCA	540
GTTTGAAGGGAAGTGGGTGTTGACCTGCGGGCAACT	948
GTGGTCTCTCCCGGAAAAACCACTTCCACCGAGAAC	1440
GGCTGTGCTTCAGGATGTGGTAATGCTTGGGAGGCG	4180
GTGGTCTCTGCCACTTCCTGTGGTGTAAACAGTCTC	3730
GTGGCGAAAGTGCGGATGCGAAACCGCTGGCTCGGC	1060
CTCCTCCCCCACTTCCTATTTTTACCGCAGTTGCAC	1340
GCCACTTCCGGTCACTCCCCGCTGCGGCCTCGCGCT	8280
CAACGGCGTAGCCGGAAGTCAGTGGTTTTCGCCCCA	18200
GAAGCTACTCTGGTTTCCTGTGGTTTTCTGAGCACT	1320
TCGCTTCCGGTGTCGGTTACAGACTGTGGTTGCCAT	6190
TGGCGGGAGAACTTCCCCCTGTGCGGTCGCGACGTG	533
TGCTTCTGAGGAAGTGATCTGTGGTCAAAGAAAGAA	2040
GAGAAAAGAGACTGAGGATGTGGTTTGGGGTGTGGG	6260
CTACGACTTCCGTGATGCCTTGCGGTTGCTGTAGCC	1380
TAAGAGATTTCCTGTAAAGGTAACCACCAGCAAAGA	714
CCTCTTGCTGCCTCTTCCTGTGGTCTTTTCTCTGTC	951

Sequence	ETS1 binding intensity
CTCACAGAAGAGGCAGGAAGTGGTTTGAGTTATCAT	13700
TTGGTTGTTGCCAGAGGATGTGGGTTGGCGGGGGAG	4480
TGAGTCACATCCTGCAGGGCTGCGGTATCCTGGCTT	1680
CCCCGCGGAACTCTGGCACAGTCAGCTGACCGCAGA	2000
CACTTCCTCTGTGACTGCAGGTTTCCAACCACAAGC	1510
ACACAGAGAGTGAGAGGAAGTGGTTTAGAGATGAGA	3210
CATGGTTGTTATTTCCTCACCACAATATGTGACATT	463
AGGCTTCCGGCCACGCCCCCTTCCCGCGGTTGCTAG	1140
CTTCTACTTCCTGCCCCGCCCCCAGCTGTGGTCACA	3150
ACCAGAAGCACTGCAGGATGTGGTATCAAGACGCCT	6680
GACCAATGTAAACAAGGATGTGGGTTCTCCGGCCAC	3290
CACTTCCGGGTCGTCAGCTCAGTTCTGCGGTTTCTG	5740
ATACAGACACAGGAAGTTGTGGGGAGTGCAAAAGCC	5680
AGCGGCCGAAGGAAGTGACGTTTGCGGCAGTAAGGC	1450
TCCCTTACCTTCCTGCTGCCACCAAACCACCAAACC	1040
GCAGCTCTGGCAGGATGCGGTTAAATATGTATCCAC	12700
CGCCGGCTCCCGGATGTTGTGGGGATCAGCGCCCGC	3760
AACTTAGCTTCCGGGAAGAAGGCGAGCGGTGGGAGG	724
GCAGGGGCCCATTTCCTGCCACAAGCCCACACAGGA	1280
CCGCCCTAGAGCAGGAAATAGCGGTCAGCGCCAGCT	7280
